From PubChem BioAssay (Tox21) come the findings set out here.

Results filed as inconclusive are left out. A number with no mark means an inactive call. Calls come from the whole dose curve; as a rule, active = well fitted cell-killing curve with a large enough effect in the repeat runs; inconclusive = weak or mixed curves; inactive = flat fitted curve, though single readings scatter.
% is set by controls: 0 for no effect and ±100 for the full control effect.

The experiment can be described thus: qHTS assay to identify small molecule antagonists of the TGF-beta/Smad signaling pathway - cell viability counter screen (AID 1346824). Note: nearly all actives have a fitted effect of over 50% in size. The following applies: SBE-bla HEK293T viability, CellTiter-Glo luminescence; series mostly up to 76.8 µM; viability change, negative = cytotoxic: at the top concentration. The source says:
U.S. Tox21 Program National Center for Advancing Translational Sciences [NCATS] NIH Chemical Genomics Center [NCGC] U.S. Environmental Protection Agency [EPA] National Institutes of Environmental Health Sciences [NIEHS] National Toxicology Program [NTP] U.S. Food and Drug Administration [FDA] Tox21 Assay Overview: Transforming growth factor beta (TGF-beta) superfamily consists of a large number of structurally related dimeric proteins that act as hormones or local mediators in regulating a wide range of biological functions. This superfamily includes TGF-betas themselves, the bone morphogenetic proteins (BMPs) and the activins. These ligands induce oligomerization of serine/threonine receptor kinases and phosphorylate the cytoplasmic signaling molecules of Smad protein family. CellSensor SBE-bla HEK 293T cell line (Life Technologies, Carlsbad, CA), responsive to TGF-beta was used to screen Tox21 10K compound library for identification of agonists/antagonists of the Smad signaling pathway. This cell line contains a beta-lactamase reporter gene under control of the Smad binding element (SBE) stably integrated into HEK 293T cells. Also cytotoxicity of the compounds was tested in parallel by measuring the cell viability using CellTiter-Glo assay system in the same wells.
Tox21 Assay Protocol Summary: SBE-bla HEK 293T cells were dispensed at 4,000/well in 5 uL of assay medium into black wall/clear-bottom 1536-well plates using a Multidrop Combi (ThermoFisher Scientific, Waltham, MA) dispenser. After the assay plates were incubated at 37 C and 5% CO2 for an overnight, 23 nL of compounds dissolved in DMSO, positive controls or DMSO only was transferred to the assay plate by a Pintool station (Kalypsys, San Diego, CA). Compound transfer was followed by the addition of 1 uL of 0.25 ng/mL TGF-beta1 or assay buffer using two separate tips of Flying Reagent Dispenser (FRD, Aurora Discovery, San Diego, CA). The assay plates were incubated at 37 C and 5% CO2 for 5 hr. One uL of LiveBLAzer B/G FRET substrate (Life Technologies) was added using a Flying Reagent Dispenser (FRD, Aurora Discovery, San Diego, CA) and the plates were incubated at room temperature for 2 hr. Fluorescence intensity (405 nm excitation, 460 nm and 530 nm emissions) was measured using an Envision plate reader (PerkinElmer, Shelton, CT). For cytotoxicity read, 4 uL of CellTiter-Glo reagent (Promega Corporation, Madison, WI) was added to each well of the assay plates using FRD. After 30 min incubation at room temperature, the luminescence intensity was measured using ViewLux plate reader (PerkinElmer).
(In general: In qHTS, concentration-response curves come from the screen itself.)
Regarding `CC(=O)/C=C/c1ccco1`, the “viability change, negative = cytotoxic” value is 0.693%.
As for `CCN(Cc1cccc(S(=O)(=O)O)c1)c1ccccc1`, the figure is -0.791%.
Regarding `CCN1CN(CC)CN(CC)C1`, the “viability change, negative = cytotoxic” value is 1.97%.
As for `C=CCOCC(O)CCl` (stereo not given), the “viability change, negative = cytotoxic” value was 0.206%.
Turning to `CO[Si](CCCS)(OC)OC`, the “viability change, negative = cytotoxic” value is -1.96%.
Turning to `CC(C)COC(=O)/C=C/c1ccccc1`, the “viability change, negative = cytotoxic” value was 4.71%.
On to `C=CCOCC(CO)(COCC=C)COCC=C`, for which the “viability change, negative = cytotoxic” value was -1.55% [at 35.3 µM].
Turning to `c1ccc(CNc2ncnc3nc[nH]c23)cc1`, the “viability change, negative = cytotoxic” value was 0.592%.
Take `Cc1nc2n(c(=O)c1CCN1CCC(C(=O)c3ccc(F)cc3)CC1)CCS2`: the “viability change, negative = cytotoxic” value was -0.982% [at 35.3 µM].
For the molecule `CC(=O)c1ccc2c(c1)CCCC2`, the “viability change, negative = cytotoxic” value was -3.55%.
As for `Nc1ccc(/C=C/c2ccc(N)cc2S(=O)(=O)O)c(S(=O)(=O)O)c1`, the viability change, negative = cytotoxic was -0.698% [at 0.29 µM].
On to `Cc1cccc(NC(=S)N(C)C)c1`, for which the “viability change, negative = cytotoxic” value is -10.2%.
For `CCC1Nc2cc(Cl)c(S(N)(=O)=O)cc2S(=O)(=O)N1` (stereo not given) the value was 13.1% [at 35.3 µM]; for `Cc1cccc(C(=O)O)c1[N+](=O)[O-]`, 21.7%.
For `C=CCOc1c(Br)cc(C(C)(C)c2cc(Br)c(OCC=C)c(Br)c2)cc1Br` the value was -0.361% [at 35.3 µM].
As to `COc1cccc2sc(N)nc12`, the “viability change, negative = cytotoxic” value was -2.54%.
As to `O=C(O)c1ccccc1C(=O)OCc1ccccc1`, the “viability change, negative = cytotoxic” value was 8.52%.
As for `CO[Si](CCCCl)(OC)OC`, the figure is -2.1%; as for `CC(C)CCCCCCOC(=O)C1CCCCC1C(=O)OCCCCCCC(C)C` (stereo not given), 4.4%.
As for `CCCCC(C)C(=O)O` (stereo not given), the figure is -1.04%; as for `C=CCOC(=O)c1ccc(C(=O)OCC=C)c(C(=O)OCC=C)c1`, 16.6%.
Turning to `CCN(CC)C(=O)C1CN2CCc3cc(OC)c(OC)cc3C2CC1OC(C)=O` (stereo not given), the “viability change, negative = cytotoxic” value is 4.47% [at 35.3 µM].
Regarding `CC(Cl)COP(=O)(OCC(C)Cl)OCC(C)Cl` (stereo not given), the “viability change, negative = cytotoxic” value was 2.54%.
On to `O=[Si]=O`, for which the “viability change, negative = cytotoxic” value is -8.02%.
As for `CCC(=O)OCCC(C)CCC=C(C)C` (stereo not given), the figure is 0.572%.
On to `Cc1nc([N+](=O)[O-])cn1-c1ccc([N+](=O)[O-])cc1`, for which the “viability change, negative = cytotoxic” value was -5.25% [at 35.3 µM].
As for `COCC(=O)Nc1c(I)c(C(=O)NCC(O)CO)c(I)c(C(=O)N(C)CC(O)CO)c1I` (stereo not given), the “viability change, negative = cytotoxic” value is -4.87% [at 35.3 µM].
For the molecule `Cc1ncc([N+](=O)[O-])n1CC(O)CCl` (stereo not given), the “viability change, negative = cytotoxic” value is 3.59% [at 35.3 µM].
For `NC(Cc1c[nH]c2ccccc12)C(=O)O` (stereo not given), the “viability change, negative = cytotoxic” value is -3.56% [at 35.3 µM].
`CC(CC(=O)O)CC(C)(C)C` (stereo not given): the “viability change, negative = cytotoxic” value is -0.623%.
Turning to `O=C(O)c1ccc(OCCN2CCCCC2)cc1`, the “viability change, negative = cytotoxic” value was 2.67% [at 35.3 µM].
With `CCCCCCCCCOCC1CO1` (stereo not given), the “viability change, negative = cytotoxic” value was -12.9%.
For the molecule `O=C(O)Cc1cccc(-c2cc(CCCCCCc3ccc(O[C@H]4O[C@H](CO)[C@@H](O)[C@H](O)[C@@H]4O)c(-c4cccc(CC(=O)O)c4)c3)ccc2O[C@H]2O[C@H](CO)[C@@H](O)[C@H](O)[C@@H]2O)c1`, the viability change, negative = cytotoxic was 10.9% [at 0.29 µM].
On to `CCCCOC(=O)C(=O)OCCCC`, for which the “viability change, negative = cytotoxic” value was -5.19%.
As for `O=C1CC[C@H](C(=O)N2CCCCC2)N1`, the “viability change, negative = cytotoxic” value is 7.71% [at 35.3 µM].
Consider `Cn1c(=O)c2c(ncn2CC2OCCO2)n(C)c1=O`, for which the “viability change, negative = cytotoxic” value was 2.57% [at 35.3 µM].
For the molecule `C=C(C)[C@@H]1CC[C@@H](C)C[C@@H]1O`, the “viability change, negative = cytotoxic” value was 0.789%.
For `CC(=O)OC(C)(C)Cc1ccccc1`, the “viability change, negative = cytotoxic” value was 1.95%.
Take `OC[C@@H](O)[C@H](O)[C@@H](O)[C@@H](O)CO`: the “viability change, negative = cytotoxic” value was 0.009%.
For the molecule `CCCCCC(=O)OCC`, the “viability change, negative = cytotoxic” value is 5.26%.
